Data published in ChEMBL document CHEMBL2218924, “A broad activity screen in support of a chemogenomic map for kinase signalling research and drug discovery” (Biochem J, 2013).

Key:
[1] = target: T1, CDK9/cyclin T1 (Homo sapiens) (UniProt O60563+P50750); details: at 1 µM
[2] = target: T1, CDK9/cyclin T1 (Homo sapiens); details: at 10 µM
[3] = target: T2, Serine/threonine-protein kinase Chk1 (Homo sapiens) (UniProt O14757); details: at 1 µM
T2 sequence (whole entry): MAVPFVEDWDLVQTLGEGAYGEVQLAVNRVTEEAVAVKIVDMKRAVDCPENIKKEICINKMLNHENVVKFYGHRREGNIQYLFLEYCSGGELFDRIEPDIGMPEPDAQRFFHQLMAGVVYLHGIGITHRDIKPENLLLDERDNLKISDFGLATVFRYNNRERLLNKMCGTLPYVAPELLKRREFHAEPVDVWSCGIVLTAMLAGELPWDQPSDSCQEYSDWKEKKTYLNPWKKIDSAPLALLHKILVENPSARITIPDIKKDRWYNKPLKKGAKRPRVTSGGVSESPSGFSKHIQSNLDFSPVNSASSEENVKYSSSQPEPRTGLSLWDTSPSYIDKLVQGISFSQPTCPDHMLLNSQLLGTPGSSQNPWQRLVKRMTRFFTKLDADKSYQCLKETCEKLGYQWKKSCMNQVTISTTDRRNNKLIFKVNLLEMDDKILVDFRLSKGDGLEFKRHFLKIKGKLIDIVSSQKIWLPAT

[4] = target: T2, Serine/threonine-protein kinase Chk1 (Homo sapiens); details: at 10 µM
[5] = target: Serine/threonine-protein kinase Chk2 (Homo sapiens) (UniProt O96017); details: at 1 µM
[6] = target: Serine/threonine-protein kinase Chk2 (Homo sapiens) (UniProt O96017); details: at 10 µM
[7] = target: Casein kinase I isoform gamma-1 (Homo sapiens) (UniProt Q9HCP0); details: at 1 µM
[8] = target: Casein kinase I isoform gamma-1 (Homo sapiens) (UniProt Q9HCP0); details: at 10 µM
[9] = target: Casein kinase I isoform delta (Homo sapiens) (UniProt P48730); details: at 1 µM
[10] = target: Casein kinase I isoform delta (Homo sapiens) (UniProt P48730); details: at 10 µM

Serine/threonine-protein kinase Chk2 (Homo sapiens), sequence (O96017 whole entry, canonical isoform): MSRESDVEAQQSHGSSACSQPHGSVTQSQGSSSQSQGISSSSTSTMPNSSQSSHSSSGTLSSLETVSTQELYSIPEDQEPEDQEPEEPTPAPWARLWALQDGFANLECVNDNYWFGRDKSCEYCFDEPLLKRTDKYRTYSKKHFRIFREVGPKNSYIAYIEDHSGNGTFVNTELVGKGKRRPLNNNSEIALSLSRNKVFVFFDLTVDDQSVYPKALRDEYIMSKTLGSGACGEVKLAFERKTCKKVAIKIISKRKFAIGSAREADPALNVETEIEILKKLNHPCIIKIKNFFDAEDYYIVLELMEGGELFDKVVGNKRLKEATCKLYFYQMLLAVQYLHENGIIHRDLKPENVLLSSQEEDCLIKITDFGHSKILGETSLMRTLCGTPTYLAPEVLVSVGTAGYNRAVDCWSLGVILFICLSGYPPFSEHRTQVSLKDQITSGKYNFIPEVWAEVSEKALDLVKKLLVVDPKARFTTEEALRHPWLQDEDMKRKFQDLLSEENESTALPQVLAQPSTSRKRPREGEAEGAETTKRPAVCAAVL
Casein kinase I isoform gamma-1 (Homo sapiens), sequence (Q9HCP0 whole entry, looked up, canonical isoform): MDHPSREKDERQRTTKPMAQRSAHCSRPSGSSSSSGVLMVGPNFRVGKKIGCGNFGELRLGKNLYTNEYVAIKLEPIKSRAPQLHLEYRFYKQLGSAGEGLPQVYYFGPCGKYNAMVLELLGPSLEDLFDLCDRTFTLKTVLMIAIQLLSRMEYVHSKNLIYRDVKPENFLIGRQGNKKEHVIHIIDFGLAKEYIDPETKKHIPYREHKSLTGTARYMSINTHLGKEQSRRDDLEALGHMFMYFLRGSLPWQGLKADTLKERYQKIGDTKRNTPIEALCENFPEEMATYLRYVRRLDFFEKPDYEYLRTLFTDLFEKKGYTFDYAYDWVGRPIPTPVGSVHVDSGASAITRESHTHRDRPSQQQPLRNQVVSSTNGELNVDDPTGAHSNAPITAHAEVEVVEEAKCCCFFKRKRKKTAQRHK
Casein kinase I isoform delta (Homo sapiens), sequence (P48730 whole entry, looked up, canonical isoform): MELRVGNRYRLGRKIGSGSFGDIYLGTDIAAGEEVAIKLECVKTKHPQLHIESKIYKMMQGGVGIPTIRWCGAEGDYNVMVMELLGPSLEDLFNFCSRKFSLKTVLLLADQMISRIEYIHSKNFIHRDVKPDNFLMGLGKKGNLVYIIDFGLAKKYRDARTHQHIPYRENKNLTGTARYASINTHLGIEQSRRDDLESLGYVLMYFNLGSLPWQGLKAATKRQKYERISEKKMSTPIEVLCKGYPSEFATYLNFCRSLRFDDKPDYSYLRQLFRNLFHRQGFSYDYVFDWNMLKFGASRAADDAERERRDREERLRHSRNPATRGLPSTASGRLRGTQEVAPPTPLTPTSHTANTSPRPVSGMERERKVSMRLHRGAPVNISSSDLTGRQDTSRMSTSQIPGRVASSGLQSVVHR

| SMILES | residual activity [1] [%] | residual activity [2] [%] | residual activity [3] [%] | residual activity [4] [%] | residual activity [5] [%] | residual activity [6] [%] | residual activity [7] [%] | residual activity [8] [%] | residual activity [9] [%] | residual activity [10] [%] |
| --- | --- | --- | --- | --- | --- | --- | --- | --- | --- | --- |
| COc1ccc(S(=O)(=O)N(CCO)c2ccccc2CN(C)C/C=C/c2ccc(Cl)cc2)cc1 | 87 | 113 | 92 | 89 | 103 | 73 | 103 | 75 | 87 | 66 |
| O=c1c2ccccc2[nH]c(=S)n1CCN1CCC(=C(c2ccc(F)cc2)c2ccc(F)cc2)CC1 | 100 | 97 | 95 | 104 | 93 | 85 | 82 | 78 | 80 | 63 |
| c1ccc(-c2n[nH]cc2-c2ccnc3ccccc23)nc1 | 103 | 67 | 89 | 91 | 90 | 88 | 89 | 47 | 25 | 2 |
| N#Cc1cnc2cnc(NCc3cccnc3)cc2c1Nc1ccc(F)c(Cl)c1 | 93 | 100 | 3 | 1 | 49 | 36 | – | 93 | 79 | 62 |
| Nc1ccc2ncnc(NCCc3ccc(Oc4ccccc4)cc3)c2c1 | 94 | 107 | 94 | 72 | 52 | 17 | 87 | 82 | 77 | 53 |
| O=C1Nc2ccccc2/C1=C1/Nc2ccccc2/C1=N\OCCC(O)CO (stereo not given) | 12 | 7 | 68 | 33 | 26 | 3 | 102 | 55 | 35 | 9 |
| Cc1cc2ncc(-c3ccccc3)nc2cc1C | 105 | 85 | 94 | 92 | 84 | 89 | 93 | 87 | 87 | 55 |
| Cc1cncc2cccc(S(=O)(=O)N3CCCN(C(=O)CN)C[C@H]3C)c12 | 92 | 71 | 88 | 93 | 80 | 83 | – | – | 83 | – |
| Nc1cccc(-c2cc3c(Oc4cccc(O)c4)ncnc3[nH]2)c1 | 31 | 5 | 45 | 11 | 54 | 12 | 86 | 49 | 86 | 44 |
| O=C1NC(=O)c2cc(Nc3ccc(F)cc3)c(Nc3ccc(F)cc3)cc21 | 100 | 88 | 85 | 103 | 84 | 77 | 86 | 68 | 84 | 45 |
| Cc1nc2cc3nc(-c4cccs4)cnc3cc2n1C | 109 | 102 | 101 | 108 | 86 | 101 | – | 89 | 95 | 67 |
| CNc1cc2c(Nc3cccc(Br)c3)ncnc2cn1 | 86 | 86 | 88 | 77 | 97 | 56 | 101 | 69 | 111 | 90 |
| O=Nc1c(-c2c(O)[nH]c3ccccc23)[nH]c2ccccc12 | 26 | 11 | 65 | 30 | 13 | 2 | 57 | 19 | 14 | 4 |
| Cn1cc(/C=C2\C(=O)Nc3ccc(S(N)(=O)=O)cc32)c2ccccc21 | 62 | 55 | 16 | 7 | 4 | 1 | 88 | 52 | 93 | 59 |
| O=[N+]([O-])c1ccc(-c2nc(-c3ccc(F)cc3)c(-c3ccncc3)[nH]2)cc1 | 103 | 24 | 102 | 92 | 97 | 84 | 75 | 88 | – | 4 |
| Cn1nc2c3c(cccc31)C(=O)c1ccccc1-2 | 94 | 90 | 94 | 75 | 75 | 40 | 99 | 82 | 15 | 1 |
| CCN(CC)C(=O)c1ccc(Nc2nc(OCC3CCCCC3)c3nc[nH]c3n2)cc1 | 46 | 8 | 57 | 10 | 55 | 12 | 42 | 7 | 71 | 34 |
| Cc1cc(Nc2nc(-c3ccccc3)nc3ccccc23)n[nH]1 | 76 | 29 | 54 | 16 | 22 | 2 | – | 28 | 96 | 51 |

| SMILES | residual activity [1] [%] | residual activity [2] [%] | residual activity [3] [%] | residual activity [4] [%] | residual activity [5] [%] | residual activity [6] [%] | residual activity [7] [%] | residual activity [8] [%] | residual activity [9] [%] | residual activity [10] [%] |
| --- | --- | --- | --- | --- | --- | --- | --- | --- | --- | --- |
| CO[C@H]1C[C@@H]2CC[C@@H](C)[C@@](O)(O2)C(=O)C(=O)N2CCCC[C@H]2C(=O)O[C@H]([C@H](C)C[C@@H]2CC[C@@H](O)[C@H](OC)C2)CC(=O)[C@H](C)/C=C(\C)[C@@H](O)[C@@H](OC)C(=O)[C@H](C)C[C@H](C)/C=C/C=C/C=C/1C | 120 | 98 | 77 | – | 98 | 85 | 87 | 101 | 84 | 109 |
| COc1cc2ncc(-c3ccccc3)nc2cc1OC | – | – | 90 | 78 | 86 | 88 | 90 | 78 | 72 | 39 |
| O=C(Nc1cccc(Nc2cc(Nc3cccc(C(F)(F)F)c3)ncn2)c1)C1CC1 | 85 | 62 | 89 | 86 | 97 | 74 | 85 | 66 | 85 | 54 |
| CC(=O)O/N=C1\C(=C2\C(=O)Nc3cc(Br)ccc32)Nc2ccccc21 | 63 | 51 | 95 | 65 | 71 | 26 | 99 | 82 | 78 | 48 |
| O=C1Nc2cc(Br)ccc2/C1=C1/Nc2ccccc2/C1=N\O | 32 | 42 | 45 | 19 | 18 | 3 | 64 | 73 | 51 | 17 |
| COc1cc2ncnc(N3CCN(C(=O)Nc4ccc(Oc5ccccc5)cc4)CC3)c2cc1OC | 94 | 48 | 82 | 80 | 96 | 96 | 88 | 79 | 78 | 89 |
| Nc1nc(Nc2ccc(S(N)(=O)=O)cc2)nn1C(=S)Nc1c(F)cccc1F | 0 | -1 | 0 | -1 | 4 | 0 | 4 | 1 | 59 | 16 |
| CC(C)n1cnc2c(NCc3ccccc3)nc(NCCCO)nc21 | 56 | 7 | 95 | 87 | 86 | 60 | 94 | 49 | 70 | 22 |
| COc1ccc(CNc2nc(N(CCO)CCO)nc3c2ncn3C(C)C)cc1 | 29 | 0 | 93 | 87 | 77 | 33 | 67 | 29 | 40 | 6 |
| CC(C)n1cnc2/c(=N/c3cccc(Cl)c3)nc(NCCO)[nH]c21 | 63 | 24 | 38 | 25 | 64 | 21 | 8 | 0 | 37 | 7 |
| N#CC(C#N)=C(N)/C(C#N)=C/c1ccc(O)cc1 | – | 86 | 90 | 96 | 88 | 85 | 83 | 99 | 82 | 54 |
| O=C1NC(=O)/C(=C\c2ccc3nccnc3c2)S1 | 60 | 14 | 85 | 91 | 78 | 33 | 92 | 44 | 88 | 46 |
| CC(=O)c1ccc(N2CCOCC2)cc1O | 85 | 74 | 96 | 93 | 94 | 91 | 97 | 97 | 89 | 94 |
| CN(C)CCCn1cc(C2=C(c3c[nH]c4ccccc34)C(=O)NC2=O)c2ccccc21 | 17 | 3 | 54 | 17 | 52 | 16 | 107 | – | 90 | 79 |
| NC(=O)c1ccc2[nH]c(-c3ccc(Oc4ccc(Cl)cc4)cc3)nc2c1 | 81 | 78 | 91 | 97 | – | – | 78 | 57 | 83 | 83 |
| Cc1cccc(-c2[nH]c(C(C)(C)C)nc2-c2ccc3c(c2)OCO3)n1 | – | 98 | 88 | 92 | 91 | 97 | 101 | 100 | 69 | 33 |
| Cc1ccc(NC2=CC(=O)c3sc(C)nc3C2=O)cc1 | 104 | 106 | 96 | 87 | 96 | 82 | 97 | 88 | 96 | 88 |
